Hit rate of the full screen: of about 52,000 compounds, about 1,700 (3.3%) were called active. No stated cut-off is given here; in the data, active means survival mostly below about 52% (no sharp cut-off); inactive means mostly above about 56%. Only a selection was taken, and actives are over-represented in it overall.

The assay has as its system Wild type. Nature of the assay: S. aureus survival, RN4220 and DeltatarO strains – OD600, teichoic acid synthesis inhibitors, primary screen (AID 463173). Particulars: S. aureus RN4220 wild type/DeltatarO growth, OD600, 18 h, stronger effect = lower value, screened at 18.75 µg/mL (by protocol).
For the molecule `COc1ccc(NC(=O)CN(c2ccc(C)cc2)S(=O)(=O)c2cccs2)cc1`, the survival was 84% (inactive).

For `Cc1cc(C)c2nc(N(Cc3cccnc3)C(=O)CCS(=O)(=O)c3ccccc3)sc2c1`, the survival is 59% (inactive).

`CCOc1ccccc1NC(=O)N1CCc2c(sc3c2CCCC3)C1c1ccccc1` (stereo unspecified): the survival is 75% (inactive).

On to `COc1ccc(C(=O)Nc2cccc(-c3cn4ccsc4n3)c2)cc1OC`, for which the survival is 76% (inactive).

Turning to `CCOCCc1nn2c(=O)cc(COC(=O)CNC(=O)c3cccc(C)c3)nc2s1`, the survival was 84% (inactive).

`COc1cccc(NC(=O)CCc2nnc3n(CC(C)C)c(=O)c4ccccc4n23)c1`: the survival is 92% (inactive).

As for `CCOC(=O)c1c(-c2ccc(OC)cc2)oc2ccc(OCc3ccc(F)cc3F)cc12`, the survival is 42% (inactive).

Take `O=C(C1CCN(S(=O)(=O)c2ccccc2)CC1)N1CCCCC1`: the survival was 96% (inactive).

With `Fc1ccc(Cn2c(-c3cccc(Br)c3)nc3ccccc32)cc1`, the survival was 120% (inactive).

With `Cc1ccc(Cl)c2c1N[C@@H](c1ccc(C(=O)O)cc1)[C@H]1CC=C[C@@H]21`, the survival was 10% (active).

On to `CCOC(=O)c1scc(-c2ccc(C)cc2)c1S(=O)(=O)Nc1ccc(OC)c(Cl)c1`, for which the survival is 90% (inactive).

Take `Cc1ccc(-c2nc(CS(=O)CC(=O)N3CCN(c4cccc(Cl)c4)CC3)c(C)o2)cc1` (stereo unspecified): the survival was 5% (active).

Take `CCOC(=O)c1c(NC(=O)COc2cccc(C)c2C)sc2c1CCC(CC)C2` (stereo unspecified): the survival is 78% (inactive).

Consider `COC(=O)c1sc2cccc(F)c2c1S(=O)(=O)N1CCN(c2cccc(C)c2)C(C)C1` (stereo unspecified), for which the survival is 87% (inactive).

`Cc1ccc(NS(=O)(=O)c2c(C(=O)N3CCC(C)CC3)c(C)n(C)c2C)cc1Cl`: the survival was 131% (inactive).

In the case of `Cc1ccccc1-c1ncnn1-c1sc2c(c1C#N)CCCCC2`, the survival was 65% (inactive).

Take `CC(=O)c1cccc(NC(=O)CSc2nc3ccccc3nc2Cc2ccc(F)cc2)c1`: the survival is 73% (inactive).

In the case of `CC(C)CCNC(=O)c1cc2cc(S(=O)(=O)N3CCCCC3)ccc2n1C`, the survival was 74% (inactive).

`COc1ccc(-c2noc(CCC(=O)Nc3ccc(C(F)(F)F)cc3)n2)cc1`: the survival is 84% (inactive).

`CCCCCSc1nnc(-c2ccc(Br)cc2)o1`: the survival was -1% (active).

`Cc1ccc(C)c(C(=O)COC(=O)CCCC(=O)Nc2cc(C(F)(F)F)ccc2Cl)c1`: the survival is 45% (inactive).

For `CCn1ccc2c(OCC(=O)Nc3ccc(C(C)=O)cc3)cccc2c1=O`, the survival was 53% (inactive).

As to `O=C(Nc1ccc(F)cc1F)C(Cc1ccccc1)N1Cc2ccccc2C1=O` (stereo unspecified), the survival is -6% (active).

As for `Cc1c(-c2cccc(NC(=O)Nc3ccccc3)c2)nc2ncccn12`, the survival is 64% (inactive).

For the molecule `COc1ccc(-c2cc(NCc3ccc(F)cc3)n3cnnc3n2)cc1`, the survival was 72% (inactive).

For the molecule `Cc1nc2ccn(Cc3cccs3)c(=O)c2cc1C(=O)Nc1ccccc1`, the survival is 91% (inactive).

As to `CCc1ccc(NC(=O)Cn2nnc(C(=O)NCc3ccco3)c2N)cc1`, the survival is 94% (inactive).

Regarding `COc1ccc(CNc2oc(-c3ccc(COc4ccc(OC)cc4)o3)nc2C#N)cc1`, the survival was 129% (inactive).

As for `CCCCNC(=O)CN1CCN(c2ccc(NC(=O)c3ccc(OC)cc3)cc2C(=O)O)CC1`, the survival is 80% (inactive).

Turning to `O=C(C1CCN(c2nc3ccccc3[nH]2)CC1)N1CCN(c2ccccc2)CC1`, the survival is 85% (inactive).

As for `CCOc1ccc(CCNC(=O)C2CCN(Cc3nc(-c4ccccc4C)oc3C)CC2)cc1OCC`, the survival is 81% (inactive).

In the case of `COc1ccccc1CNC(=O)Cn1ncc2c3ccccc3n(Cc3ccccc3C)c2c1=O`, the survival is 85% (inactive).

In the case of `COc1cc2ccccc2cc1C(=O)Nc1ccc2oc(-c3cccc(Cl)c3Cl)nc2c1`, the survival was 71% (inactive).

For `O=C(c1ccccc1)N1CCC(c2nc3c(nnn3Cc3ccccc3)c(=O)[nH]2)CC1`, the survival was 0% (active).

On to `CC(C)CCNC(=O)CCC(=O)N1Cc2ccccc2Oc2ncccc21`, for which the survival is 65% (inactive).

For `Cc1ccc(Cl)cc1NC(=O)CSc1nc(C)c(C)c(C)c1C#N`, the survival is 86% (inactive).

For `COC(=O)C1=C(c2ccccc2)c2ccccc2S(=O)(=O)N1CC(=O)Nc1ccc(OC)cc1OC`, the survival was 154% (inactive).

Regarding `CC1CCN(c2oc(-c3cccs3)nc2S(=O)(=O)c2ccc(Cl)cc2)CC1`, the survival is -8% (active).

For `COc1ccc(OC)c(NC(=O)c2cc(S(=O)(=O)NCCc3ccc(Cl)cc3)ccc2F)c1`, the survival was 79% (inactive).

For `O=C(CCC(=O)N1CC2CCCN2c2ccccc21)NCc1ccc(F)cc1` (stereo unspecified), the survival is -2% (active).

`O=C(c1cc(-c2ccc(O)cc2)on1)N1CCN(c2ccccc2)CC1`: the survival is 51% (inactive).

`O=C(c1cc2ccc3cccnc3c2[nH]1)N1CCN(c2ccccc2)CC1`: the survival is 59% (inactive).

For the molecule `CCn1cc2nc(SCc3cccc(C(F)(F)F)c3)n(Cc3ccc(OC)cc3)c(=O)c2n1`, the survival was 71% (inactive).

Regarding `Cc1ccc(CNS(=O)(=O)c2ccc3[nH]c4c(c3c2)CCCC4)cc1`, the survival is 82% (inactive).

With `Cc1ccc(N2C(=O)CSC23C(=O)N(CC(=O)Nc2ccc(C(C)C)cc2)c2ccccc23)cc1C` (stereo unspecified), the survival was 80% (inactive).

For the molecule `CCN(CC)C(=O)CSc1nnc(COc2ccc(Br)cc2)o1`, the survival was 102% (inactive).

With `CCCCCCSc1nc(N)c2c3c(sc2n1)CCCC3C` (stereo unspecified), the survival was -2% (active).

Consider `CCCNC(=O)c1c(NC(=O)c2ccccc2)sc2c1CCC(C(C)(C)C)C2` (stereo unspecified), for which the survival is 2% (active).

With `Cc1ccc(Cl)cc1NC(=O)c1cc(-c2ccc3c(c2)OCCO3)on1`, the survival was 67% (inactive).

As for `CCCCNc1nc2c(-c3cccc(Br)c3)nnn2c2ccccc12`, the survival is 92% (inactive).

On to `CCc1ccc(-c2nn(CC(=O)NC3CCCCC3)c3c2cnc2ccc(F)cc23)cc1`, for which the survival was 68% (inactive).

With `CSc1ncc(C(=O)NCc2cccc(C)c2)c(-c2ccccc2)n1`, the survival was 65% (inactive).

For the molecule `Cc1ccc(CNCc2c(C(=O)O)n(Cc3ccccc3C)c3cc(C)ccc23)cc1`, the survival was 63% (inactive).

With `CC(C)CCSc1nnc2n(-c3ccccc3)c(=O)c3c4c(sc3n12)CC(C)CC4` (stereo unspecified), the survival is 76% (inactive).

With `CCCN(c1ccc(C(C)C)cc1)S(=O)(=O)c1ccc2c(c1)oc(=O)n2CC(=O)OCC`, the survival is 73% (inactive).

Consider `Cc1cc(N2CCC(C(=O)N(CC(C)C)CC(C)C)CC2)n2nc(C)c(-c3ccc(Cl)cc3)c2n1`, for which the survival was 91% (inactive).

As to `CCOC(=O)c1ccc(NC(=O)c2ccc(-c3cccc(Cl)c3C)o2)cc1`, the survival is 59% (inactive).

On to `CCn1ccc2c(OCC(=O)Nc3ccc(OC)cc3OC)cccc2c1=O`, for which the survival is -3% (active).

As to `CC(C)(C)OC(=O)N1CCC(c2c(C(=O)NCc3cccs3)cnn2-c2ccc(F)cc2F)CC1`, the survival is 81% (inactive).

For `Cc1ccccc1-c1nc(CN2CCC(C(=O)NCc3ccccc3Cl)CC2)c(C)o1`, the survival is 85% (inactive).

Consider `COc1ccc(CN2C(=O)N(c3ccc(F)cc3)C(=O)C2CC(=O)Nc2ccccc2)cc1` (stereo unspecified), for which the survival was 79% (inactive).

As for `COc1ccc(C2C(=O)N(C3CCC(C)CC3)CC(=O)N2C2CCCC2)cc1OC` (stereo unspecified), the survival is -4% (active).

On to `CCOc1ccc(-c2cc(C(=O)NCCc3ccccc3)c3c(-c4ccc(C)cc4)[nH]nc3n2)cc1`, for which the survival is 128% (inactive).

As for `COc1cccc(N2CCN(C(=O)CCCn3c(=O)[nH]c4ccc(Br)cc4c3=O)CC2)c1`, the survival is 53% (inactive).

Take `COc1ccc(C2Nc3ccccc3-n3c(-c4ccccc4)c4c(=O)n(C)c(=O)n(C)c4c32)cc1` (stereo unspecified): the survival is -3% (active).

As to `CSc1nnc(COc2ccc(Cl)cc2)n1C`, the survival was 101% (inactive).

`CCOC(=O)c1c(NC(=O)COc2ccc(C(C)(C)C)cc2)sc2c1CCCC2`: the survival is 69% (inactive).

`COc1cc(-c2ccno2)ccc1S(=O)(=O)N1CCN(c2ccccc2)CC1`: the survival was 71% (inactive).

As for `Cc1ccc(CNC(=O)c2cc(Sc3ccc(F)cc3F)nc3ccccc23)cc1`, the survival is 94% (inactive).

Take `Cn1nnnc1SCCNCc1ccccc1OCc1ccc(Cl)cc1Cl`: the survival was 56% (inactive).

As for `CCOC(=O)c1noc2ncnc(N3CCN(c4cccc(Cl)c4)CC3)c12`, the survival was 75% (inactive).

On to `CCc1ccccc1NC(=O)c1noc2c1CC(C(C)(C)C)CC2` (stereo unspecified), for which the survival was -11% (active).

Take `Clc1ccc(-c2nnn3c2nc(N2CCCCC2)c2ccccc23)cc1`: the survival is 45% (inactive).

For `CN(C)c1ccc(CNC(=O)CCCN2C(=O)CCn3nc(-c4cn(C)c5ccccc45)cc32)cc1`, the survival was -1% (active).

`Cc1cccc(OCC(=O)Nc2ccc(C(=O)OCc3cc(=O)n4nc(C5CC5)sc4n3)cc2)c1`: the survival was -4% (active).

For `Cc1nn(C(=O)c2ccccc2F)c(C)c1S(=O)(=O)N1CCCCCC1`, the survival is 70% (inactive).

For `CC(=O)c1ccc(NC(=O)c2cc3c([nH]c2=O)CC(c2ccccc2)CC3=O)cc1` (stereo unspecified), the survival is 85% (inactive).

For `Cc1ccc(CSc2nc3ccsc3c(=O)n2CCC(C)C)cc1`, the survival was -6% (active).

As for `Cc1cccc(NC(=O)Cn2c(=O)oc3cc(S(=O)(=O)NCc4ccccc4)ccc32)c1`, the survival was 92% (inactive).

Consider `COc1ccccc1CNC(=O)CC(c1ccc(C)cc1)N1Cc2ccccc2C1=O` (stereo unspecified), for which the survival was 60% (inactive).

As for `O=C(C1CCN(c2ncnc3c2nc2n3CCCCC2)CC1)N1CCN(c2cccc(Cl)c2)CC1`, the survival was 57% (inactive).

Regarding `CCCN(C(=O)c1nn(-c2ccc(OC)c(Cl)c2)c(=O)c2c1c1ccccc1n2C)c1ccccc1F`, the survival is 74% (inactive).

In the case of `Cc1ccc(C)c(Nc2nc(-c3ccccc3)c3cc(Br)ccc3n2)c1`, the survival is 42% (inactive).

In the case of `CCN1CCN(CCCNC(=O)c2cc3c(s2)-c2c(C)cccc2OC3)CC1`, the survival was 87% (inactive).

In the case of `CCN1CCN(c2c(S(=O)(=O)c3ccc(Cl)cc3)cnc3ccccc23)CC1`, the survival is 82% (inactive).

With `COc1cccc(CNC(=O)c2cc3c(s2)-c2ccccc2OC3)c1`, the survival was 65% (inactive).

As for `Cc1cc(C)c2c(NC(=O)c3ccccc3Cl)c(C(=O)Nc3ccc(C)c(C)c3)sc2n1`, the survival is 64% (inactive).

For the molecule `Cc1cc2ncn(CCCCOc3ccccc3)c2cc1C`, the survival is 20% (active).

`Cc1ccc(Nc2c(-c3ccc(O)cc3)nc3cccc(C)n23)cc1`: the survival was 91% (inactive).

With `CCOCCc1nn2c(=O)cc(COC(=O)c3cccc(C)c3)nc2s1`, the survival was -6% (active).

`O=C(Nc1cccc(Cl)c1)c1c(NC(=O)C(F)(F)F)sc2c1CCCC2`: the survival is -2% (active).

Values taken from PubChem BioAssay AID463173 (ICCB-Longwood Screening Facility, Harvard Medical School, 2010).
